# SW480 rereplic = inducers of DNA re-replication in SW480 colon cancer cells; SW480 DNA re-replication, Hoechst DNA content imaging, 48 h; Potency, µM (highest dose often 46.1 µM), for inactives: at the top dose re-replication activation, actives largely listed as activators; hit rate 1.8% among 340,000; AID 624297; further: % of control where 0% means no effect; nearly all actives have a fitted effect of over 55% in size
#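 Readout is total intensity of Hoechst-stained nuclei, excited at 405 nm and collected at 500-530 nm. Compound treatment lasted 48 hr at 37 C in 5% CO2 before staining.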
# KB-3-1 cytotox = kills parental KB-3-1 adenocarcinoma cells. AID 1347075. hit rate 1.4% among 400,000. Potency, µM (titrated, usually from 46.1 µM), usual class: cytotoxic. KB-3-1 viability, CellTiter-Glo ATP luminescence, 72 h; further: on the % scale 0 is the no-effect control and ±100 the full control effect; nearly all actives have a fitted effect of over 60% in size
#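 KB-3-1 parental drug-naive adenocarcinoma cells in DMEM/10% FBS, incubated 72 h at 37 C with pin-transferred compounds across a concentration series. Viability by CellTiter-Glo luminescence; concentration-response curves fitted after normalization.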
# MCF10A rereplic = DNA re-replication induction in MCF 10a cells | MCF 10A DNA re-replication, Hoechst nuclear intensity, 48 h | Potency, µM (titrated, usually from 46.1 µM), for the others: at the highest dose activity, positive = re-replication, most hits filed as activators | hit rate 2.9% among 350,000 | AID 624296; further: % of control where 0% means no effect; nearly all actives have a fitted effect of over 50% in size
# ELG1 DNA repair = ELG1-dependent DNA repair inhibition; HEK293T ELG1-luciferase reporter, luminescence, 16 h; DNA damage induced by 5-fluorouridine; Potency, µM (highest dose often 46.1 µM), for the others: at the top dose activity change, negative = inhibition, actives largely listed as inhibitors; AID 504467; hit rate 2.3% among 330,000; further: on the % scale 0 is the no-effect control and ±100 the full control effect; nearly all actives have a fitted effect of over 55% in size
#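 5-Fluorouridine DNA damage + compound/DMSO, 2,000 cells/well, 16 h, 37 °C/5% CO2. ONE-Glo, 30 min RT, luminescence. Readout = decrease in reporter signal.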
# KB-V1 MDR tox = kills drug-selected multidrug resistant KB-V1 cells; KB-V1 MDR cells viability, CellTiter-Glo, 72 h; Potency, µM (doses to about 46.1 µM), usual class: cytotoxic; hit rate 3.4% among 400,000; AID 1347076; further: on the % scale 0 is the no-effect control and ±100 the full control effect; nearly all actives have a fitted effect of over 60% in size
#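 Cells of the MDR subline KB-V1 are plated, dosed with compound at multiple concentrations, and incubated 72 h at 37 degrees C; CellTiter-Glo is then added and luminescence read after 10 min.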
# An asterisk follows results filed as active; i = inactive; ? = inconclusive; / = not tested or not shown; ! = not active in a repeat; [ ] = another dose, or the depositor's remark. A selection: hits, their analogues and other compounds. The true share with any hit is near 8.1%. The call rests on the fitted dose curve; in most records, active means well fitted curve in the direction sought with a large enough effect; inconclusive means small, poorly fitted or top-dose-only effect, or another doubt; inactive means no such curve, though single readings can be large; an effect the other way counts as inactive or inconclusive. Potency means the concentration at half of the fitted maximal effect.
SMILES,SW480 rereplic,KB-3-1 cytotox,MCF10A rereplic,ELG1 DNA repair,KB-V1 MDR tox
COc1ccc(NC(=O)Cn2nc(Cc3cccnc3)c3ccccc3c2=O)c(OC)c1,1%,i,-5%,4%,i
COc1ccccc1N1CCN(C(=O)CSc2nc3ccccc3c(=O)n2CC2CCCO2)CC1 (stereo unspecified),-2%,i,0%,23µM*,?
COc1cc(-c2nnc(SCC(=O)c3ccc(C)cc3)o2)cc(OC)c1OC,?,i,12%,?,i
CN(C)S(=O)(=O)Oc1ccsc1C(=O)Nc1cccc(Cl)c1Cl,-2%,?,13%,-10%,21µM*
COc1ccc2cc3cc(C(=O)NCc4cccs4)oc3nc2c1,10%,4.6µM*,?,3%,?
FC(F)(F)c1nc(N2CCCC2)ncc1-c1nnnn1-c1ccc(Cl)cc1,8%,?,?,?,15µM*
Cn1nnnc1Sc1ncnc2scc(-c3cccc(S(C)(=O)=O)c3)c12,10%,21µM*,4.6µM*,?,?
COc1ccc(C(=O)/C=C/c2cc(OC)c(O)c(OC)c2)c(F)c1,27%,?,?,8.2µM*,?
COCCCNC(=O)C(=O)NCC1CCCN1S(=O)(=O)c1cccs1 (stereo unspecified),-364%,i,-4%,14%,i
O=C(NC(Cc1ccccc1)C(=O)O)/C(=C\c1ccco1)NC(=O)c1ccccc1Br (stereo unspecified),?,i,3%,0%,i
CC(=O)Nc1sc(C)c(C)c1C(=O)OCC(=O)NCc1ccc(Cl)cc1,-18%,i,2%,16%,i
COc1ccc(CN2C(=O)C(CC(=O)NCc3cccs3)CC(C(=O)N(C)C)=C2C)cc1 (stereo unspecified),/,i,/,/,i
CN(CC(=O)Nc1ccc(S(=O)(=O)N2CCCC2)cc1)Cc1cccc(Cl)c1Cl,/,?,?,?,18µM*
Cc1oc(-c2cccs2)cc1C(=O)N1CCCC(C)(C(=O)O)C1 (stereo unspecified),/,i,/,/,i
CCS(=O)(=O)N1Cc2ccccc2CC1C(=O)Nc1nc2c(C)cccc2s1 (stereo unspecified),7%,i,-32%,?,2.9µM*
Cc1csc(N/N=C/c2ccc([N+](=O)[O-])cc2)n1,1%,i,1%,?,i
Cn1c(=O)c(C(=O)COC(=O)c2cc(-c3ccco3)nc3ccccc23)c(N)n(CC2CC2)c1=O,16µM*,/,8%,6.5µM*,/
CCCCCCNC(=O)CC(c1ccccc1)c1cc(Br)ccc1O (stereo unspecified),1%,?,?,?,?
Cc1ccc(S(=O)(=O)Cn2nnnc2C(C(C)C)N2CCN(c3nc4ccccc4s3)CC2)cc1 (stereo unspecified),10%,i,1%,18µM*,i
CCOC(=O)C1(Cc2ccc(Cl)cc2)CCN(C(=O)CCc2ccncc2)CC1,?,i,19%,-10%,4.1µM*
CN(C)c1ccc(C(=C2C=CC(=[N+](C)C)C=C2)c2ccc(N(C)C)cc2)cc1,?,2.6µM*,3%,/,i
Cc1cc(C)nc(NC(=NCCc2c[nH]c3ccccc23)NC(=O)Nc2ccccc2)n1,?,i,26µM*,15µM*,i
COCCN(C(=O)COC(=O)C1CC1C)c1c(N)n(Cc2ccccc2)c(=O)[nH]c1=O (stereo unspecified),-4%,i,4%,0%,i
COc1cc(C(=O)ON=C2C3CC4CC(C3)CC2C4)cc(OC)c1OC,?,i,9%,23µM*,i
Cc1ccc2occ(/C=N/NC(=O)c3ccccc3O)c(=O)c2c1,18µM*,?,3%,?,i
SMILES,SW480 rereplic,KB-3-1 cytotox,MCF10A rereplic,ELG1 DNA repair,KB-V1 MDR tox
CCCC1=Nc2cc(C(=O)NCCCOC(C)C)ccc2Sc2ccccc21,5.8µM*,4.6µM*,2.6µM*,-1%,7.3µM*
c1cc(Nc2ncnc3sccc23)cc(-c2nnc3n2CCCCC3)c1,0%,i,-2%,23µM*,i
CCNc1nc(NCC)nc(C(=O)NN)n1,-9%,i,-4%,1%,i
CCOC(=O)c1[nH]c(C)c(C(=O)Nc2ccc(C)c(Cl)c2)c1C,?,?,21µM*,1%,i
CCOC(=O)C(C)Oc1cccc2c(=O)n(CC(=O)NCCc3ccccc3)ccc12 (stereo unspecified),3%,i,0%,4%,i
COc1cc(-c2n[nH]c(=S)n2/N=C/c2cccn2C)cc(OC)c1OC,12%,i,-1%,?,i
O=C(O)CC(NC(=O)c1ccc2c(c1)OCO2)c1cccc([N+](=O)[O-])c1 (stereo unspecified),-54%,i,-6%,2%,i
Cc1nnc(SCCn2c(N3CC(C)CC(C)C3)nc3c2c(=O)n(C)c(=O)n3C)s1 (stereo unspecified),0%,i,4%,1%,21µM*
Cc1cc(NC(=O)c2c(Cl)cccc2Cl)no1,-23%,i,-1%,2%,i
O=C(CSc1nnc(-c2cccnc2)n1C1CCCCC1)NC1CCCCC1,-9%,i,3%,-2%,18µM*
COCCn1c(SCC(=O)c2cc(C)n(C)c2C)nc2ccccc2c1=O,-10%,i,-6%,8%,?
Cc1cccn2c(=O)c3cc(C(=O)NCC4CCCO4)c(=N)n(CCN4CCOCC4)c3nc12 (stereo unspecified),16µM*,i,15µM*,-7%,i
Oc1c(Br)cc(/C=N/Nc2nncc3ccccc23)cc1Br,1%,i,21µM*,?,i
CC(C)(C)n1nnnc1C(c1ccccc1)N1CCN(C/C=C/c2ccccc2)CC1 (stereo unspecified),/,i,/,/,i
COC(=O)C1=C(C)NC(=O)/C1=C\c1cc(C)n(-c2cccc(C)c2)c1C,2%,i,?,?,i
Cc1ccc(NC(=O)CC2Sc3ccccc3NC2=O)c(C)c1 (stereo unspecified),/,16µM*,/,/,?
C=C(CCC(=O)c1ccccc1)C(=O)c1ccccc1,?,?,9.2µM*,-30%,?
CCNC(=S)N/N=C/c1cccc(OCc2c(F)cccc2Cl)c1,1%,?,?,?,21µM*
COc1ccc(-n2c(COc3ccc(C)cc3)nnc2SCc2ccc(C#N)cc2)cc1,1%,i,6%,5%,6.5µM*
COc1ccc(-c2nc(C#N)c(N3CCCCCC3)o2)cc1OC,4%,i,?,?,8.2µM*
Cc1ccc(OCC(=O)N2C(C)CCCC2C)c([N+](=O)[O-])n1 (stereo unspecified),-7%,i,-2%,19%,i
COCCNC(=O)/C(C#N)=C/c1c(N2CCN(c3ccccc3)CC2)nc2c(C)cccn2c1=O,?,i,22%,?,i
COC(=O)c1c(C)c2c(C)cc3ccccn3c-2c1C(=O)OC,2%,i,-1%,-12%,i
CCc1ccc(NC(=O)CSc2nc3nc(C)cc(C)n3n2)cc1,12%,i,12%,-10%,13µM*!
CCOc1ccc(/C=C/C(=O)c2ccccc2)cc1OC,?,i,?,?,i
